High-throughput results as filed in PubChem BioAssay.
Most compounds without a hit are left out; they make up all but 0.52% or so of the library.
Sa helicase inh = inhibitors of S. aureus replicative helicase, primary screen, biochemical, fluorescence unwinding readout. purified S. aureus helicase, fluorescence unwinding assay. replicative DNA helicase (DnaC/DnaB), Staphylococcus aureus. inhibition, % (concentration not given with the values). 120,000 compounds, 0.05% hits; in the data active = inhibition above about 25%, passing the limit was not always enough
Sa growth inh = S. aureus growth inhibition at 42 and 30 °C, primary screen, LtaS inhibitor project, RN4220, two temperatures. OD600, 20 h, 42 °C; stronger effect = lower value. 170,000 compounds, 0.53% hits. relative growth, % (test concentration not listed);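 active = relative growth at most 50% at the other temperature and 20+ points below 30 °C, or under 10% at both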
A number is an active result; . = inactive; / = not tested or not shown.

SMILES | Sa helicase inh | Sa growth inh
COc1ccc(C(=O)COC(=O)CN2c3nc4ccccc4nc3C3C=CC=CC32)cc1 (stereo not drawn) | . | .
O=C(NS(=O)(=O)c1ccc(Cl)cc1)C1CC1 | . | /
CC(C)(C)NC(=S)Nc1cccc(Cl)c1 | . | .
NC(=S)N1CCCC1 | . | .
CN(c1ccccc1)S(=O)(=O)c1ccc(NC(=O)c2nc(S(C)(=O)=O)ncc2Cl)cc1 | / | -1.2
Cc1cccc2nc(-c3ccccn3)c(Nc3ccc(F)cc3)n12 | / | 1.2
CCN(CC)S(=O)(=O)c1cc(C(=O)Oc2ccc3c(c2)OCO3)ccc1C | . | 44
NC(=O)NCC(=O)N1CCN(c2c(F)c(F)c(F)c(F)c2F)CC1 | . | .
C[C@@H](O)[C@H]1C(=O)N2C(C(=O)O)=C(S[C@@H]3CN[C@H](C(=O)N(C)C)C3)[C@H](C)[C@H]12 | / | -0.5
CCC[C@@H]1C[C@@H](C(=O)N[C@@H]([C@H]2O[C@H](SC)[C@H](O)[C@@H](O)[C@H]2O)[C@@H](C)O)N(C)C1 | / | 0.0
O=C(/C=C/c1cccc(C(F)(F)F)c1)OCC(=O)c1ccc(Cl)s1 | . | .
CS(=O)(=O)C1=NN2C(=N)/C(=C\c3ccc(-c4ccc(Cl)cc4)o3)C(=O)N=C2S1 | . | .
CCCCCCCCCCCCCCCC(=O)O[C@@H]1[C@@H](O)[C@@H](O)[C@@H](C(NC(=O)[C@@H]2C[C@@H](CCC)CN2C)C(C)Cl)O[C@@H]1SC (stereo partly drawn) | / | .
O=C(c1cc2ccc3cccnc3c2[nH]1)N1CCN(Cc2ccccc2)CC1 | . | .
COc1ccc2c(c1)CCC/C(=N/O)C2=O | . | .
COc1ccc(/C=C(\C#N)c2ccc(OC)cc2)cc1 | / | .
COC(C)(C)/C=C(\N)C(=O)c1ccccc1 | . | .
Cc1ccccc1CSCCC(=O)NCc1ccccc1 | . | .
O=c1cc(C(F)(F)F)[nH]c2c(Br)cccc12 | . | 3.1
CC(C)Cn1cnc2c(c(-c3ccccc3)c(-c3ccccc3)n2Cc2ccco2)c1=N | . | 48
N#C/C(=C\c1ccc(N2CCCC2)o1)c1ccccc1 | . | .
O=C(O)C(C(=O)OCc1ccccc1)c1ccccc1 (stereo not drawn) | / | .
CC(C)CNC(=O)c1ccccc1S(=O)(=O)N1CCCCC1 | . | 49
COC(=O)c1cccc(C(=O)OC)c1 | . | .
CCOc1ccc(NC(=O)N2CCN(c3ccc(Cl)c(Cl)c3)CC2)cc1 | / | .
SMILES | Sa helicase inh | Sa growth inh
COc1ccc(C(=O)OCC(=O)c2cc3c4c(c2)CC(=O)N4CCC3)cc1Br | . | .
Cc1c(C(=O)NCCCN2CCOCC2)cc(-c2ccccc2)n1-c1ccccc1 | / | .
CCOC(=O)c1cn(C2CC2)c2c(F)c(F)c(F)cc2c1=O | . | .
COc1ccccc1NC(=O)C(NS(=O)(=O)c1cccc2nsnc12)c1ccccc1 (stereo not drawn) | . | .
Cc1cc(C)c2c(-n3cccc3)nn(Cc3ccc(C(=O)N4CCCC4)cc3)c2n1 | . | .
CC(=O)Nc1ccccc1-c1nc2ccccc2[nH]c1=O | . | .
COC1=CC(=O)c2ccccc2C1=O | . | 1.0
N#C/C(=C\c1ccc(Cl)cc1Cl)c1c[nH]c2ccccc12 | / | .
S=c1[nH]c2c(Cl)cc(Cl)cc2o1 | . | 3.3
CS(=O)(=O)c1ncc(Cl)c(C(=O)NCc2ccccc2)n1 | . | .
Cc1nnc(SC2CCN(S(=O)(=O)c3cccc(C(F)(F)F)c3)CC2)s1 | . | .
O=S(=O)(Nc1ccccc1Cl)c1ccc2[nH]c(=S)oc2c1 | . | .
CC(C)=C1C(=O)Nc2ccc(S(=O)(=O)N3CCc4ccccc43)cc21 | . | .
O=C(N/C(=C/C=C/c1ccccc1)C(=O)N1CCCCC1)c1ccccc1 | . | .
c1ccc(-c2noc(NCCN3CCOCC3)n2)cc1 | . | .
N#CC(C#N)=NNc1ccc2c(c1)OCO2 | . | 0.6
CC(=O)N=Nc1c2[nH]c3ccccc3nc-2c2ccccc12 | . | 7.6
CN(C)c1ccc(Nc2nc(-c3cccnc3)nc3ccccc23)cc1 | . | 0.2
Cc1oc2c(c1C(=O)O)C(=O)c1ccccc1C2=O | . | .
CSc1ccc(CCNC(=O)c2csc3c2CCCC3)cc1 | . | .
Cc1ccc(NC(=O)c2sc(=S)n3c2[nH]c(=O)c2ccccc23)c(C)c1 | / | 4.6
Cc1oc2c(c1C(=O)NCc1ccccc1)C(=O)c1ccccc1C2=O | . | .
Cc1cccc(NC(=O)c2c(NC(=O)C(F)(F)F)sc3c2CCCCC3)c1 | / | .
S=C(Nc1cccc(Cl)c1)Nc1cccc(Cl)c1 | / | 0.0
CC1=CCC(C(=O)Nc2nc3ccccc3s2)C(C(=O)O)C1 (stereo not drawn) | . | .
Cc1oc2c(c1C(=O)NCc1ccccn1)C(=O)c1ccccc1C2=O | . | 0.6
S=C(S)N1CCCC1 | . | 1.7
CN(C1=CC(=O)c2ccccc2C1=O)c1ccccc1 | . | /
COC(=O)c1c2c(n3ccccc13)C(=O)c1ccccc1C2=O | . | /
O=C(OCCOc1ccccc1)c1ccc(-n2cnnn2)cc1 | . | .
